Source: PubChem BioAssay AID1159580 (chemical genetic matrix, 2015)
Several values for one entry are separate records, joined by “and”; a condition that tells them apart may be missing. Equal entries are not always repeated. In all, about 5,500 compounds went through this assay and about 2,000 (36%) were called active. Another 18% or so got no clear call; they are omitted. No stated cut-off is given here; in the data, active means normalized growth mostly below about 0.91 (no sharp cut-off); inconclusive means no clear call, values can overlap the other calls; inactive means mostly above about 0.92. The list shows a part of the results.

Test: chemical genetic growth profiling, strain panel (AID 1159580);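 further: tested at 20 µM; growth read once vehicle control cultures reached saturation at 30 °C; 1 = growth at the plate median or of vehicle wells; lower values mean less growth of the strain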
Conditions: S. cerevisiae deletion strains, growth OD

Measured: normalized growth

Cc1cc(C(C)(C)C)c(O)c(C)c1CC1=NCCN1
inactive: locus YAL013W, strain DEP1, hits give low values 0.986 and 1.02 | locus YAL021C, strain ccr4, hits give low values 1.01 | locus YAL026C, strain drs2, hits give low values 1 | locus YAL030W, strain snc1, hits give low values 1.01 | locus YAL040C, strain CLN3, hits give low values 1.01 | locus YBL061C, strain skt5, hits give low values 1.02 | locus YBR009C, strain hhf1, hits give low values 1.01 | locus YBR021W, strain FUR4, hits give low values 1 | locus YBR023C, strain chs3, hits give low values 1.02 | locus YBR171W, strain sec66, hits give low values 1.02 | locus YBR229C, strain ROT2, hits give low values 1 | locus YBR231C, strain swc5, hits give low values 0.998 | locus YBR279W, strain paf1, hits give low values 0.993 | locus YCL011C, strain gbp2, hits give low values 1.01 | locus YCL016C, strain dcc1, hits give low values 1.02 | locus YCL029C, strain bik1, hits give low values 1.02 | locus YCL061C, strain MRC1 (second series), hits give low values 1 | locus YCL061C, strain MRC1, hits give low values 1.01 | locus YCL069W, strain vba3, hits give low values 1 | locus YCR088W, strain abp1, hits give low values 1 | locus YDL005C, strain med2, hits give low values 0.998 | locus YDL035C, strain GPR1, hits give low values 1 | locus YDL040C, strain nat1, hits give low values 1 | locus YDL074C, strain BRE1, hits give low values 0.98 | locus YDL101C, strain DUN1, hits give low values 1 | locus YDL134C, strain PPH21, hits give low values 0.997 | locus YDL185W, strain tfp1, hits give low values 1.01 | locus YDL192W, strain arf1, hits give low values 1.02 | locus YDR001C, strain nth1, hits give low values 0.993 | locus YDR069C, strain doa4, hits give low values 1.01 | locus YDR101C, strain arx1, hits give low values 0.993 | locus YDR137W, strain rgp1, hits give low values 1.06 | locus YDR150W, strain NUM1, hits give low values 1 | locus YDR159W, strain sac3, hits give low values 0.991 | locus YDR162C, strain NBP2, hits give low values 0.991 | locus YDR195W, strain ref2 0.99 | locus YDR297W, strain sur2, hits give low values 1 | locus YDR318W, strain mcm21, hits give low values 1.01 | locus YDR334W, strain swr1, hits give low values 1.01 | locus YDR335W, strain msn5, hits give low values 1 | locus YDR363W, strain ESC2, hits give low values 1.01 | locus YDR388W, hits give low values 1 | locus YDR392W, strain spt3, hits give low values 0.954 | locus YDR502C, strain sam2, hits give low values 1 | locus YEL003W, strain gim4, hits give low values 0.981 | locus YEL037C, strain rad23, hits give low values 1 | locus YEL061C, strain CIN8 (second series), hits give low values 0.998 | locus YEL061C, strain CIN8, hits give low values 0.997 | locus YER002W, strain NOP16, hits give low values 0.998 | locus YER015W, strain faa2, hits give low values 0.998 | locus YER016W, strain bim1, hits give low values 1 | locus YER110C, hits give low values 1.02 | locus YER111C, strain swi4, hits give low values 1 | locus YER155C, strain BEM2 (second series), hits give low values 0.991 | locus YER155C, strain BEM2, hits give low values 0.996 | locus YER167W, strain BCK2, hits give low values 0.998 | locus YFR010W, strain ubp6, hits give low values 0.999 | locus YGL078C, strain dbp3, hits give low values 1.01 | locus YGL086W, strain mad1, hits give low values 1 | locus YGL167C, strain pmr1, hits give low values 1 | locus YGL173C, strain kem1, hits give low values 1.01 | locus YGL227W, strain vid30, hits give low values 1 | locus YGL240W, strain doc1, hits give low values 0.992 | locus YGL248W, strain PDE1, hits give low values 1 | locus YGL253W, strain hxk2, hits give low values 1.01 | locus YGR078C, strain PAC10, hits give low values 1 and 0.998 | locus YGR135W, strain pre9, hits give low values 1.01 | locus YGR229C, strain SMI1, hits give low values 1.01 | locus YGR252W, strain gcn5, hits give low values 0.967 | locus YHR013C, strain ard1, hits give low values 1.01 | locus YHR027C, strain rpn1, hits give low values 1.02 | locus YHR030C, strain SLT2, hits give low values 0.998 and 0.968 | locus YHR079C, strain IRE1 (second series), hits give low values 1.01 | locus YHR079C, strain IRE1, hits give low values 0.977 | locus YHR094C, strain hxt1, hits give low values 0.994 | locus YHR129C, strain ARP1, hits give low values 1.01 | locus YHR142W, strain chs7, hits give low values 0.997 | locus YHR200W, strain rpn10, hits give low values 0.994 | locus YIL066C, strain RNR3, hits give low values 1 | locus YIL073C, strain SPO22, hits give low values 1.04 | locus YIL125W, strain kgd1, hits give low values 1 | locus YIR030C, strain dcg1, hits give low values 1.01 | locus YJL092W, strain hpr5, hits give low values 1.01 | locus YJL095W, strain BCK1 (second series), hits give low values 1.01 | locus YJL095W, strain BCK1, hits give low values 1 and 0.981 | locus YJL115W, strain asf1, hits give low values 1 | locus YJL129C, strain trk1, hits give low values 0.993 | locus YJL134W, strain LCB3, hits give low values 0.997 | locus YJL154C, strain vps35, hits give low values 1 | locus YJL164C, strain tpk1, hits give low values 1 | locus YJL166W, strain qcr8, hits give low values 1.01 | locus YJL168C, strain set2, hits give low values 1.01 | locus YJL187C, strain SWE1 (second series), hits give low values 1 | locus YJL187C, strain SWE1, hits give low values 1 | locus YJR043C, strain POL32, hits give low values 0.982
